# Legend:
# Assay in all cases: DAPPL (digital affinity profiling via proximity ligation, sequencing); 10 mM Tris-HCl pH 7.5, 50 mM NaCl, 1 mM DTT, 4% glycerol, room temperature, 30 min; GST-TFs on glutathione beads, 16-mer random dsDNA library, 0.1% formaldehyde crosslink after washing; high values mean tight binding
# Conditions in all cases: protein: recombinant; tags: N-terminal GST; dsDNA, one strand shown
# ETV1 = ETV1 (Homo sapiens, UniProt P50549 1-477)
# Summary of the method: (§1)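 Yeast served to express human transcription factors as GST fusions, which were then captured on glutathione beads and labelled with DNA barcodes. Pooled with a tag-only sample, they were incubated with 200 nmole of a 16-mer random double-stranded DNA library for 30 min at room temperature in Tris/NaCl/DTT/glycerol buffer, washed, crosslinked with 0.1% formaldehyde, ligated by proximity, amplified by PCR and sequenced. Dividing each hexamer's read frequency for a factor by its frequency for the tag-only sample gives the binding signal.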
# ERF = target: T1, ERF (Homo sapiens, UniProt P50548 1-548)
# T1 sequence: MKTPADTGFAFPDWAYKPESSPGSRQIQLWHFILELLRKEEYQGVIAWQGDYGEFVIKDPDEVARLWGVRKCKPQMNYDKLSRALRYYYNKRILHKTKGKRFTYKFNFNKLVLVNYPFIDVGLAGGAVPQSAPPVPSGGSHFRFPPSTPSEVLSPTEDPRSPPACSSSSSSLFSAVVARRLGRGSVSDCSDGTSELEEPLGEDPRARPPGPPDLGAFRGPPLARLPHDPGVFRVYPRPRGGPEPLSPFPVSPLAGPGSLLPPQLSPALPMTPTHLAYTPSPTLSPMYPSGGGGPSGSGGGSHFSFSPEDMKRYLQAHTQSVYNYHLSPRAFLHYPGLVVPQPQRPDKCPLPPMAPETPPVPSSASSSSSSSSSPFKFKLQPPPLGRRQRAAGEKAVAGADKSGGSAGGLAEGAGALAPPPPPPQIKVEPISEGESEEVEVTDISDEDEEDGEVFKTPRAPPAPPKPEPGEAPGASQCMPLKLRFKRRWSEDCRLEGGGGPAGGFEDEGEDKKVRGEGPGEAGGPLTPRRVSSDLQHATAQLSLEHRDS
# Summary of the method: as §1
# ETV3L = target: T2, ETV3L (Homo sapiens, UniProt Q6ZN32 1-361)
# T2 sequence: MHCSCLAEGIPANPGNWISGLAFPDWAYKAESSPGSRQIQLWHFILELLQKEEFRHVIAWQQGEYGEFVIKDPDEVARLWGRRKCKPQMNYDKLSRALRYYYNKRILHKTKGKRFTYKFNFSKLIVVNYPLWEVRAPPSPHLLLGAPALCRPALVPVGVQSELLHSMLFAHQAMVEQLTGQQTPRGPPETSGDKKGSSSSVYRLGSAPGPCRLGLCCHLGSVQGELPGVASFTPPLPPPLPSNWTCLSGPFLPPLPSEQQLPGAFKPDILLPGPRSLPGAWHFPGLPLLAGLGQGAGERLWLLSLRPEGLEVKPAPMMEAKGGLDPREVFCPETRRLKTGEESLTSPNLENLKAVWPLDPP
# Summary of the method: as §1
# ETS2 = target: T3, ETS2 (Homo sapiens, UniProt P15036 1-469)
# T3 sequence: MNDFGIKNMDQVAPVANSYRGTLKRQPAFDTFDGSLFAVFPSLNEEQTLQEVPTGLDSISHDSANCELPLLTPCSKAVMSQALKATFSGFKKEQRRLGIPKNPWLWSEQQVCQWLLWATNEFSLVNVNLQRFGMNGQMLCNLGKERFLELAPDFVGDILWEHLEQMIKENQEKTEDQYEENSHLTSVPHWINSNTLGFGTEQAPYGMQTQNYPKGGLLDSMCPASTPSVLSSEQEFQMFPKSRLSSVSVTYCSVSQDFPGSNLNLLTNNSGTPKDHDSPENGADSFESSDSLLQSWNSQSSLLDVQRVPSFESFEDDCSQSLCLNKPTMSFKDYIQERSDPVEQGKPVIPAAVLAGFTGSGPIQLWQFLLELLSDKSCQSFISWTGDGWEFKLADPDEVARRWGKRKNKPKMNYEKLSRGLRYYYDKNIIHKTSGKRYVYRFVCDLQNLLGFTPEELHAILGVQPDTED
# Summary of the method: as §1
# SPDEF = target: T4, SPDEF (Homo sapiens, UniProt O95238 1-335)
# T4 sequence: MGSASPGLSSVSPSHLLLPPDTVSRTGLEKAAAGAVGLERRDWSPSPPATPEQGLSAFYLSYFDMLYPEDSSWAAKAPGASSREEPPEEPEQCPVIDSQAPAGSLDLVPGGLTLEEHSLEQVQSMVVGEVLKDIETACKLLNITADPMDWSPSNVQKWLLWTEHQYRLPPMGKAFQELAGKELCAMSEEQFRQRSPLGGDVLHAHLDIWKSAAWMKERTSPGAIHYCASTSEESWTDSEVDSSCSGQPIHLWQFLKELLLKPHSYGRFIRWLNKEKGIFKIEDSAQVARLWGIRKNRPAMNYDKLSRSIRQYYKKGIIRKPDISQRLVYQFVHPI
# Summary of the method: as §1
# ETV7 = target: T5, ETV7 (Homo sapiens, UniProt Q9Y603 1-341)
# T5 sequence: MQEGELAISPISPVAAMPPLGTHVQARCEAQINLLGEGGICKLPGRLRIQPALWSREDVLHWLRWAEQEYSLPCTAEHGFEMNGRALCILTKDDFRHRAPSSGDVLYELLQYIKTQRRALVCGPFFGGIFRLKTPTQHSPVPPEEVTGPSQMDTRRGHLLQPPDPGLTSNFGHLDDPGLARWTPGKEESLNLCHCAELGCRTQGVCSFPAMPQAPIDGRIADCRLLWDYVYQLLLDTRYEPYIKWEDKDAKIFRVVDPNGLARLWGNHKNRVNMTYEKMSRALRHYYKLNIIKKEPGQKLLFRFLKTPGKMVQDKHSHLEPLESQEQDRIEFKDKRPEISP
# Summary of the method: as §1
# ELF5 = target: T6, ELF5 (Homo sapiens, UniProt Q9UKW6-2 1-255)
# T6 sequence: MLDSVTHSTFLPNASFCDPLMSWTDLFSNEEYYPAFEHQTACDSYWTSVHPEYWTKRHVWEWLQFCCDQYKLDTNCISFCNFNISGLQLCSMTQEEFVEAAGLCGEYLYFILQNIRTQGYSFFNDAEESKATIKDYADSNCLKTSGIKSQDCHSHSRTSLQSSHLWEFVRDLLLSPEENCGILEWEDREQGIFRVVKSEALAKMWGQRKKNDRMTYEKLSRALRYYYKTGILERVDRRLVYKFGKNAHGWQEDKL
# Summary of the method: as §1
# ETV3 = target: T7, ETV3 (Homo sapiens, UniProt P41162-2 1-143)
# T7 sequence: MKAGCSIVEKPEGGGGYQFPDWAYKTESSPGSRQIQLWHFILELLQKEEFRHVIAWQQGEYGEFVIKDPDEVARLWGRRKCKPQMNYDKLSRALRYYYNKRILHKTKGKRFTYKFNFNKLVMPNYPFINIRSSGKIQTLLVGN
# Summary of the method: as §1
# ETV6 = ETV6 (Homo sapiens, UniProt P41212 1-452)
# Chain of ETV6 (P41212 whole entry): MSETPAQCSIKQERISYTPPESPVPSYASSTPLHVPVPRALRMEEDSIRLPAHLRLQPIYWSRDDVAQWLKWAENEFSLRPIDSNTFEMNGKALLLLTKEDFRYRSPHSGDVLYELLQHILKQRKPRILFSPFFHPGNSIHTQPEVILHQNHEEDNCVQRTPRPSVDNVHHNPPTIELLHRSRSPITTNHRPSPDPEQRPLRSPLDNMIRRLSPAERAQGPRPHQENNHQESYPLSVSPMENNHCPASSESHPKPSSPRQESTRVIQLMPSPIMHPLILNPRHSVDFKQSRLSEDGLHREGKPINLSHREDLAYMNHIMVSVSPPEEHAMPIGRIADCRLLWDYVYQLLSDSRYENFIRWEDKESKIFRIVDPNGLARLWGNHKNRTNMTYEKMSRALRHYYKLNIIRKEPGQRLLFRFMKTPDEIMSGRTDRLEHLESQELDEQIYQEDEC
# Summary of the method: as §1
# Chain of ETV1 (P50549 whole entry, the tested form may be a part): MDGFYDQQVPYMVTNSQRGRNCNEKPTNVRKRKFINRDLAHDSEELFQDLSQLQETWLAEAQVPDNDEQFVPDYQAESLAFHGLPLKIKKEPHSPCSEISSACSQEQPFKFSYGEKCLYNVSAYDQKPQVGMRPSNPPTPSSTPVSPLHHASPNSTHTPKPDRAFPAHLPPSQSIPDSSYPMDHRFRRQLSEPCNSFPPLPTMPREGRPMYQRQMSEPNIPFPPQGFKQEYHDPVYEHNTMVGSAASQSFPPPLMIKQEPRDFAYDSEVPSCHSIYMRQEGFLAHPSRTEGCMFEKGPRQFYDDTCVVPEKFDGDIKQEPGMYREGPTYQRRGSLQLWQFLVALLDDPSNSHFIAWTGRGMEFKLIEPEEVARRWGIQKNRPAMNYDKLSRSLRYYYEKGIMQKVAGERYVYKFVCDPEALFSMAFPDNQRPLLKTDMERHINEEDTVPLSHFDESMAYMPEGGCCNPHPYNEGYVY
sequence,measurement,setting,value
CACTCC,binding signal,ETV1,"1.27 fold enrichment (6-mer frequency, TF over GST control)"
same,binding signal,ERF,"1.15 fold enrichment (6-mer frequency, TF over GST control)"
same,binding signal,ETV3L,"1.33 fold enrichment (6-mer frequency, TF over GST control)"
same,binding signal,ETS2,"1.17 fold enrichment (6-mer frequency, TF over GST control)"
same,binding signal,SPDEF,"1.2 fold enrichment (6-mer frequency, TF over GST control)"
same,binding signal,ETV7,"1.24 fold enrichment (6-mer frequency, TF over GST control)"
same,binding signal,ELF5,"1.18 fold enrichment (6-mer frequency, TF over GST control)"
same,binding signal,ETV3,"1.26 fold enrichment (6-mer frequency, TF over GST control)"
same,binding signal,ETV6,"1.28 fold enrichment (6-mer frequency, TF over GST control)"

# Reference: article PMC7862700, “An all-to-all approach to the identification of sequence-specific readers for epigenetic DNA modifications on cytosine”
